These results are taken from PubChem BioAssay (NCI).

Among the test systems are DU-145 prostate; MALME-3M melanoma; MDA-MB-231 breast; RXF 393 renal; SF-268 CNS; SF-295 CNS; SF-539 CNS; UACC-257 melanoma; M14 melanoma; HCT-15 colon; HT29 colon; SNB-75 CNS; SNB-19 CNS; U251 CNS; PC-3 prostate; UACC-62 melanoma; LOX IMVI melanoma; SK-MEL-28 melanoma; K-562 leukemia.
What all share (test): NCI-60 one-dose screen, 48 h (100 = growth as untreated, 0 = no growth, -100 = all killed)
Holding throughout (details): 10 µM unless noted

Structures are written as SMILES. This is part of a sample that, as a whole, favours compounds with a hit. Of some 83,000 tested, about 20% had one in any assay.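 Percent growth is the endpoint: 0 to 100 indicates growth inhibition (40 means 60% inhibition), 0 means no net growth, and negative values indicate cell death.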 Unmarked numbers belong to inactive results. Activity calls are given as the source filed them. The calls were made as follows: active = growth percent below 10; inactive = the rest.

Turning to `COc1ccc(-c2cc(-c3ccc(Nc4ccnc5cc(Cl)ccc45)cc3)nc(N3CCOCC3)n2)cc1`, the growth with DU-145 prostate is 21.7%; with MALME-3M melanoma, -39.1% (active); with MDA-MB-231 breast, 52.4%; with RXF 393 renal, 34.9%; in the experiment with SF-268 CNS it was 72.1%; with SF-295 CNS, 94.6%. The growth in the experiment with SF-539 CNS was -41.1% (active); with UACC-257 melanoma, 79%; in the experiment on M14 melanoma, 12.9%; in the experiment on HCT-15 colon, 20.7%; with HT29 colon, 8.19% (active); in the experiment with SNB-75 CNS it was -14.8% (active). Further, the growth was 28.2% in the experiment with SNB-19 CNS; -37.7% (active) in the experiment with U251 CNS; 46.9% in the experiment with PC-3 prostate; 14.9% in the experiment with UACC-62 melanoma; -58.6% (active) in the experiment with LOX IMVI melanoma; 5.53% (active) with SK-MEL-28 melanoma.

Regarding `CCN1CCN(c2nc(NCCNc3ccnc4cc(Cl)ccc34)c3ccccc3n2)CC1`, the growth is 33.9% in the experiment with DU-145 prostate; -78% (active) in the experiment with MALME-3M melanoma; -73% (active) with MDA-MB-231 breast; -39% (active) in the experiment with RXF 393 renal; 27.2% in the experiment with SF-268 CNS; -41.9% (active) in the experiment on SF-295 CNS. For the same compound, the growth in the experiment on SF-539 CNS was -71.2% (active); with UACC-257 melanoma, 57.9%; with M14 melanoma it was -76.6% (active); with HCT-15 colon, 7.08% (active); with HT29 colon, -14.1% (active); in the experiment on SNB-75 CNS it was 44.7%. Besides, the growth in the experiment on SNB-19 CNS was 14.4%; in the experiment with U251 CNS, -16.7% (active); in the experiment on PC-3 prostate it was 24.7%; in the experiment on UACC-62 melanoma, -87.9% (active); in the experiment with LOX IMVI melanoma it was -62.9% (active); in the experiment on SK-MEL-28 melanoma it was -60.1% (active).

In the case of `COc1cc(Nc2cc(C)nc(N3CCN(c4ccnc5cc(Cl)ccc45)CC3)n2)cc(OC)c1`, the growth with DU-145 prostate was 2.17% (active); in the experiment with K-562 leukemia it was 8.3% (active); in the experiment with MDA-MB-231 breast, -35.1% (active); in the experiment on RXF 393 renal it was 4.88% (active); with SF-268 CNS, 15.1%; in the experiment on SF-295 CNS it was 0.307% (active). In addition, the growth in the experiment on SF-539 CNS was -16.9% (active); with UACC-257 melanoma, 49.2%; in the experiment on M14 melanoma it was 4.43% (active); in the experiment with HCT-15 colon it was 5.63% (active); in the experiment on HT29 colon it was 3.4% (active); with SNB-75 CNS, 8.38% (active). For the same compound, the growth in the experiment with SNB-19 CNS was 27.5%; in the experiment on U251 CNS, 9.56% (active); in the experiment with PC-3 prostate, 22.8%; with UACC-62 melanoma it was -2.21% (active); in the experiment on SK-MEL-28 melanoma it was 44.5%.

`CCc1nc(N)nc(N)c1C#CC(C)c1cc(-c2ccnc(C)c2)c2oc(C)nc2c1` (centres undefined): the growth in the experiment on DU-145 prostate is 8.31% (active); with MALME-3M melanoma, 36.7%; with MDA-MB-231 breast, 25.6%; with RXF 393 renal it was -5.33% (active); in the experiment on SF-268 CNS it was 1.29% (active); in the experiment with SF-295 CNS, 5.73% (active). Besides, the growth is -27.3% (active) in the experiment on SF-539 CNS; 30.9% in the experiment with UACC-257 melanoma; -9.02% (active) in the experiment with M14 melanoma; 10.7% in the experiment on HCT-15 colon; 6.46% (active) in the experiment with HT29 colon; -23.2% (active) with SNB-75 CNS. The growth in the experiment on SNB-19 CNS is 7.53% (active); with U251 CNS, 3.52% (active); in the experiment with PC-3 prostate, 16.5%; in the experiment with UACC-62 melanoma, -12.3% (active); in the experiment on LOX IMVI melanoma, -18.8% (active); in the experiment with SK-MEL-28 melanoma, 41.1%.

Take `CCc1nc(N)nc(N)c1C#CC(C)c1ccc(-c2ccncc2)cc1Cl` (centres undefined): the growth with DU-145 prostate is 21.1%; in the experiment on MALME-3M melanoma it was 39.6%; in the experiment on MDA-MB-231 breast, 43.3%; with RXF 393 renal, 32.9%; in the experiment on SF-268 CNS, 16.6%; in the experiment on SF-295 CNS it was 10.1%. Besides, the growth with SF-539 CNS is 4.42% (active); in the experiment on UACC-257 melanoma, 31.9%; in the experiment on M14 melanoma, 1.01% (active); in the experiment on HCT-15 colon, 13.3%; in the experiment with HT29 colon, 4.74% (active); in the experiment on SNB-75 CNS, -9.88% (active). In addition, the growth is 20.9% in the experiment on SNB-19 CNS; 13.8% in the experiment with U251 CNS; 21.6% in the experiment with PC-3 prostate; 13.2% with UACC-62 melanoma; 13.9% in the experiment on LOX IMVI melanoma; 40.4% in the experiment on SK-MEL-28 melanoma.

Regarding `CC(=O)c1cc2c(N)c(C(=O)Nc3cccc(F)c3C)sc2nc1C`, the growth in the experiment with DU-145 prostate was 99.1%; with MALME-3M melanoma, 94%; in the experiment with MDA-MB-231 breast, 82.1%; with RXF 393 renal, 96.6%; in the experiment with SF-268 CNS it was 94.3%; in the experiment on SF-295 CNS it was 82.4%. Also, the growth in the experiment with SF-539 CNS is 93.5%; in the experiment on UACC-257 melanoma, 74.5%; in the experiment with M14 melanoma it was 65.2%; in the experiment on HCT-15 colon, 85%; in the experiment on HT29 colon it was 81.6%; with SNB-75 CNS, 68.1%. Further, the growth was 83.1% with SNB-19 CNS; 93.3% with U251 CNS; 81.4% in the experiment with PC-3 prostate; 52.1% in the experiment with UACC-62 melanoma; 96.9% in the experiment with LOX IMVI melanoma; 97.4% in the experiment on SK-MEL-28 melanoma.

For the compound `O=C(Cc1ccc(/C=C/C(=O)c2ncc[nH]2)cc1)Nc1ccccc1`, the growth is 17.8% in the experiment with DU-145 prostate; 98.2% with MALME-3M melanoma; 70.7% in the experiment on MDA-MB-231 breast; 42.9% in the experiment with RXF 393 renal; 51.5% in the experiment with SF-268 CNS; 69.7% in the experiment with SF-295 CNS. Also, the growth in the experiment with SF-539 CNS was -23.3% (active); in the experiment with UACC-257 melanoma, 97.2%; in the experiment with M14 melanoma, 73.6%; in the experiment with HCT-15 colon it was 12.9%; with HT29 colon it was 4.83% (active); in the experiment with SNB-75 CNS it was 58.4%. Further, the growth with SNB-19 CNS was 22.6%; in the experiment on U251 CNS, 11.3%; in the experiment on PC-3 prostate, 57.1%; in the experiment on UACC-62 melanoma, 68.5%; in the experiment on LOX IMVI melanoma, 10.1%; in the experiment on SK-MEL-28 melanoma, 98.9%.

As to `COc1ccc2c(c1)CC/C(=C\c1cncc(Br)c1)C2=O`, the growth with DU-145 prostate was 102%; with MALME-3M melanoma, 106%; in the experiment on MDA-MB-231 breast it was 94.5%; with RXF 393 renal it was 98.4%; in the experiment with SF-268 CNS it was 97.1%; with SF-295 CNS it was 94.5%. The growth with SF-539 CNS is 93.2%; in the experiment with UACC-257 melanoma it was 112%; in the experiment with M14 melanoma, 92.9%; in the experiment with HCT-15 colon it was 94.7%; in the experiment on HT29 colon it was 79.7%; in the experiment with SNB-75 CNS it was 120%. Besides, the growth in the experiment with SNB-19 CNS is 90.7%; with U251 CNS, 85.9%; with PC-3 prostate, 92.7%; in the experiment with LOX IMVI melanoma, 88.3%.

Regarding `CCOC(=O)c1cc(C(=O)c2ccc(O)c(O)c2)n2ccc(-c3ccn4c(C(=O)c5ccc(O)c(O)c5)cc(C(=O)OCC)c4c3)cc12`, the growth is 93.8% in the experiment on DU-145 prostate; 105% with MALME-3M melanoma; 52.6% with MDA-MB-231 breast; 86.5% in the experiment with RXF 393 renal; 88.5% in the experiment on SF-268 CNS; 102% with SF-295 CNS. The growth is 92.5% in the experiment with SF-539 CNS; 100% with UACC-257 melanoma; 93.2% in the experiment with M14 melanoma; 88% in the experiment with HCT-15 colon; 96% with HT29 colon; 87.3% in the experiment on SNB-75 CNS. The growth in the experiment on SNB-19 CNS is 93.9%; in the experiment with U251 CNS, 97%; in the experiment on PC-3 prostate it was 89.1%; in the experiment with UACC-62 melanoma, 97.9%; in the experiment with LOX IMVI melanoma, 89%; in the experiment on SK-MEL-28 melanoma, 113%.
